# From PubChem BioAssay (NCI)
# About 83,000 compounds went through this panel and 20% of them were active in at least one assay; those are over-represented in the sample as a whole.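 96-well plates, one dose, 48 hours. Percent growth reported; active if below 10.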 Unmarked numbers belong to inactive results. Activity calls are given as the source filed them.
# Tests used:
# Test in all cases: NCI-60 one-dose screen, 48 h (100 = growth as untreated, 0 = no growth, -100 = all killed)
# Conditions in all cases: 10 µM unless noted
# [1] = tested on: HCT-15 colon
# [2] = tested on: HT29 colon
# [3] = tested on: SNB-75 CNS
# [4] = tested on: SNB-19 CNS
# [5] = tested on: U251 CNS
# [6] = tested on: PC-3 prostate
# [7] = tested on: SK-MEL-5 melanoma
# [8] = tested on: UACC-62 melanoma
# [9] = tested on: LOX IMVI melanoma
# [10] = tested on: SK-MEL-28 melanoma
# [11] = tested on: SK-MEL-2 melanoma
# [12] = tested on: EKVX NSCLC
# [13] = tested on: SN12C renal
# [14] = tested on: UO-31 renal
# [15] = tested on: TK-10 renal
# [16] = tested on: ACHN renal
# [17] = tested on: CAKI-1 renal
# [18] = tested on: A498 renal
# [19] = tested on: CCRF-CEM leukemia
# [20] = tested on: MOLT-4 leukemia
SMILES,growth [1],growth [2],growth [3],growth [4],growth [5],growth [6],growth [7],growth [8],growth [9],growth [10],growth [11],growth [12],growth [13],growth [14],growth [15],growth [16],growth [17],growth [18],growth [19],growth [20]
CCOC(=O)c1ccc2c(c1)[n+](=O)c(C(=O)c1ccc3ccccc3c1)c(C(F)(F)F)n2[O-],-96.1% (active),-97.4% (active),-100% (active),-85.5% (active),-100% (active),-99.2% (active),-100% (active),-97.2% (active),-97.5% (active),-96.3% (active),-83.5% (active),-56.8% (active),-99.2% (active),-96% (active),-89.7% (active),-100% (active),-93.8% (active),-62.4% (active),–,–
CCOc1cc(/C=N\NC(=O)C[N+](C)(C)C)ccc1O,103%,105%,106%,117%,105%,99.6%,105%,111%,103%,117%,115%,98.7%,109%,113%,105%,103%,95.9%,115%,98.5%,28.5%
O=C(NCCN1CCCC1)n1cc(-c2ccncc2)c(-c2cc(O)cc(Cl)c2)n1,88.6%,90.1%,110%,98.5%,82.9%,103%,62.9%,34.6%,79.7%,36.7%,90.8%,119%,82.5%,100%,78.6%,82.2%,109%,103%,85.7%,–
Cc1ccc(C)c2c1SC1=NNC(Oc3ccc(Cl)cc3)=C(C#N)C(=N)N12,104%,103%,92.2%,110%,98.4%,85%,93.5%,97.1%,99.7%,107%,132%,100%,117%,85.3%,125%,90.6%,87.4%,87.1%,96.8%,85.2%
O/N=C/c1ccncc1,104%,94.5%,96.2%,122%,102%,95.9%,105%,111%,100%,115%,112%,100%,121%,102%,100%,109%,84.3%,101%,95.5%,–
COc1cc(NC(=O)CSc2nc3ccc(Cl)cc3c(=O)n2Cc2ccccc2)cc(OC)c1OC,88.3%,56.5%,53.4%,88.3%,55.5%,71.1%,45.5%,43.2%,74.5%,78.2%,77.6%,83.2%,88.5%,62.4%,72.9%,57.6%,76.9%,11.7%,93.8%,–
CCC(=O)NC1=C(Cl)C(=O)C(NC(=O)CC)=C(Cl)C1=O,101%,106%,107%,115%,92.8%,91.4%,96.3%,102%,66.6%,-1.93% (active),111%,129%,101%,2.01% (active),50.5%,21.2%,103%,130%,-42.7% (active),-41.3% (active)
Cc1c(C(N)=O)sc2ncn(CC(=O)NN=C3CCCCC3)c(=O)c12,109%,90.5%,102%,104%,99.5%,122%,106%,99.9%,103%,118%,5.33% (active),96.6%,96.3%,124%,106%,109%,132%,111%,113%,109%
CCN(CC)CCNC(=O)n1cc(-c2ccncc2)c(-c2ccc(Cl)c(OC)c2)n1,96.1%,59.4%,64.7%,93%,90.3%,88.2%,94.1%,72.5%,92.3%,90.2%,96.1%,61.8%,90.7%,69.2%,26.9%,77.6%,99.7%,95.5%,98.3%,–
CSc1nc(N)c2[nH]c(-c3cc4ccccc4[nH]c3=O)nc2n1,64.8%,94.2%,113%,109%,84.7%,78.7%,100%,83.4%,69.9%,116%,74.2%,103%,85.1%,57.3%,106%,61.1%,68.9%,92.4%,91.6%,–
C#CCO[C@H]1CC[C@H](OCC#C)[C@@H]2[C@H]1[C@H]1C[C@@H]3[C@@]4(C)CCC[C@@](C)(C(=O)OC)[C@@H]4CC[C@@]23C=C1C(C)C,91.8%,53.6%,94.7%,96.1%,46.8%,44.8%,87.6%,74.6%,-64.5% (active),102%,85%,74.4%,86.3%,50.5%,93.7%,92.6%,59.3%,108%,–,–
COc1cc(/C=C/c2cc(/C=C/c3ccc(O)c(OC)c3)n(C(=O)c3ccccc3Br)n2)ccc1O,16.2%,0.381% (active),27.3%,36.2%,35.1%,12.9%,-1.91% (active),3.48% (active),9.29% (active),28.6%,-0.325% (active),30.6%,14.2%,23.9%,65%,25.1%,-34.8% (active),56.4%,3.52% (active),–
C[C@@H]1N=C(c2ccc3ccccc3c2)Nc2nc3ccccn3c2C1=O,33.8%,5.93% (active),37.1%,53.3%,32.5%,52%,35.3%,48.8%,48.5%,59.9%,36.3%,75.6%,60.1%,55.6%,64.4%,55.4%,38.5%,47.3%,52.9%,–
Nc1c(Br)cc2c(c1Br)Cc1cc(Cl)ccc1-2,109%,111%,72.4%,88.5%,101%,82.6%,90.5%,96.2%,89.3%,98.6%,114%,69.1%,89.8%,77.6%,130%,81.3%,74.6%,121%,94.2%,–
CN(C)N1C(=O)c2c(Cl)c(Cl)c(Cl)c(Cl)c2C1=O,109%,107%,92.7%,108%,102%,99.2%,101%,104%,96.8%,112%,105%,124%,103%,95.9%,98%,133%,126%,106%,89%,–
CCCCCCCCCCCCCCCC1=NCCN1,0.909% (active),4.17% (active),82.7%,24.8%,16.1%,47.6%,80.6%,76.1%,1.64% (active),80.7%,96%,85.2%,-51.6% (active),64.5%,102%,71.2%,81.3%,65.5%,–,–
